Source: article PMC4081100, “A DNA-binding-site landscape and regulatory network analysis for NAC transcription factors in Arabidopsis thaliana”

What follows are sequences tested against T1, GST-ANAC019 NAC domain (Arabidopsis thaliana, UniProt Q9C932 14-162) (assay: universal protein binding microarray (PBM); transcription factors of Arabidopsis thaliana; high values mean tight binding). Details: protein: recombinant; tags: GST; chain copies: 2; dsDNA, one strand shown.
T1 sequence: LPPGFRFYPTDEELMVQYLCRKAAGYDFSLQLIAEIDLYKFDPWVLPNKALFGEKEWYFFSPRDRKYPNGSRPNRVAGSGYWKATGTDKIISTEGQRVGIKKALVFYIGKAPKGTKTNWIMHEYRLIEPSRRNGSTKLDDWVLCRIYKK
Procedure, shortened: (§1)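 Binding is expressed as the normalised enrichment score (E-score). Proteins carrying a GST tag, whether NAC-domain, full-length or DNA-binding-domain forms, were induced in cells, and zinc acetate was added for zinc-finger proteins. After purification on glutathione–Sepharose 4B and quantification by A280 or anti-GST western blot, each was applied in duplicate at 200 to 500 nM final to custom all-10-mer Agilent 4 × 180K arrays made double-stranded by primer extension. Gapped and ungapped 8-mers were scored.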

Sequence | binding signal
AGACGTGA | 0.425 E-score
AAATTGAC | 0.134 E-score
GTAAGTCA | 0.134 E-score
ACTAAGTA | 0.19 E-score
GATACGTA | 0.428 E-score
ACGCAAGA | 0.243 E-score
AGACGCAA | 0.222 E-score
ACGTAAGT | 0.418 E-score
TTACGTAA | 0.479 E-score
AATTACGT | 0.472 E-score
CACGCAAG | 0.413 E-score
TTACGGAA | 0.455 E-score
ACGTAAAA | 0.336 E-score
ACGTAAAG | 0.367 E-score
AACGTAAA | 0.175 E-score
GACGTAAC | 0.355 E-score
CTTACCCC | 0.132 E-score
TCACGCAA | 0.467 E-score
CACGAAAG | 0.25 E-score

The sequences below were run against T2, GST-ANAC055(1-171) (Arabidopsis thaliana, UniProt Q9LDY8 1-171) in the same assay as above. Details: protein: recombinant; tags: GST; chain copies: 2; dsDNA, one strand shown.
T2 sequence: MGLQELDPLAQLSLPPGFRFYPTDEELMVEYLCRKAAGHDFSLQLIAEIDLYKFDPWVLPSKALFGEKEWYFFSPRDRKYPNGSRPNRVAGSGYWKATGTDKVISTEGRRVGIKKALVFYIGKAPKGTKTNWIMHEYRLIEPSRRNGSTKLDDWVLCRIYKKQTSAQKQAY
Procedure, shortened: as §1

Sequence | binding signal
ATTACGTA | 0.438 E-score
ACACGCAA | 0.473 E-score
CAAGGAAA | 0.147 E-score
TAACGTAA | 0.254 E-score
ATTACGTG | 0.432 E-score
ACGCAAAG | 0.228 E-score
CTTACTTA | 0.137 E-score
ATTTCCCC | 0.101 E-score
GTACGTCA | 0.295 E-score
CGTCAAAC | 0.163 E-score
GTACGTAA | 0.42 E-score
AAGTAAGT | 0.164 E-score
AATGCGTG | 0.227 E-score
ACGTAACG | 0.389 E-score
ACGTCAAA | 0.245 E-score
TGAAGAAA | 0.114 E-score
CTACGTTA | 0.144 E-score
AACGTAGA | 0.226 E-score
ATGCGTAC | 0.17 E-score

Sequence | binding signal
AGACGTGA | 0.368 E-score
AAATTGAC | 0.213 E-score
GTAAGTCA | 0.228 E-score
ACTAAGTA | 0.216 E-score
GATACGTA | 0.415 E-score
ACGCAAGA | 0.264 E-score
AGACGCAA | 0.246 E-score
ACGTAAGT | 0.402 E-score
TTACGTAA | 0.478 E-score
AATTACGT | 0.446 E-score
CACGCAAG | 0.354 E-score
TTACGGAA | 0.402 E-score
ACGTAAAA | 0.331 E-score
ACGTAAAG | 0.317 E-score
AACGTAAA | 0.241 E-score
GACGTAAC | 0.369 E-score
CTTACCCC | 0.191 E-score
TCACGCAA | 0.398 E-score
CACGAAAG | 0.216 E-score

These sequences were tested against T3, GST-ATAF1 NAC domain (Arabidopsis thaliana, UniProt Q39013 7-158) in the same assay as above. Details: protein: recombinant; tags: GST; chain copies: 2; dsDNA, one strand shown.
T3 sequence: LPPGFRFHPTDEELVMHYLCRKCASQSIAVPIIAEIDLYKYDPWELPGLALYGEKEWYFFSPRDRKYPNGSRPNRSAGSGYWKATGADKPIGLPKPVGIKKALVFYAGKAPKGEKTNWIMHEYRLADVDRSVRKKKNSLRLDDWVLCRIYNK
Procedure, shortened: as §1

Sequence | binding signal
ATTACGTA | 0.404 E-score
ACACGCAA | 0.439 E-score
CAAGGAAA | 0.167 E-score
TAACGTAA | 0.34 E-score
ATTACGTG | 0.372 E-score
ACGCAAAG | 0.256 E-score
CTTACTTA | 0.154 E-score
ATTTCCCC | 0.0697 E-score
GTACGTCA | 0.366 E-score
CGTCAAAC | 0.147 E-score
GTACGTAA | 0.408 E-score
AAGTAAGT | 0.199 E-score
AATGCGTG | 0.271 E-score
ACGTAACG | 0.348 E-score
ACGTCAAA | 0.176 E-score
TGAAGAAA | 0.129 E-score
CTACGTTA | 0.228 E-score
AACGTAGA | 0.163 E-score
ATGCGTAC | 0.229 E-score

Sequence | binding signal
AGACGTGA | 0.356 E-score
AAATTGAC | 0.228 E-score
GTAAGTCA | 0.238 E-score
ACTAAGTA | 0.192 E-score
GATACGTA | 0.341 E-score
ACGCAAGA | 0.156 E-score
AGACGCAA | 0.262 E-score
ACGTAAGT | 0.407 E-score
TTACGTAA | 0.465 E-score
AATTACGT | 0.435 E-score
CACGCAAG | 0.268 E-score
TTACGGAA | 0.404 E-score
ACGTAAAA | 0.35 E-score
ACGTAAAG | 0.301 E-score
AACGTAAA | 0.298 E-score
GACGTAAC | 0.268 E-score
CTTACCCC | 0.0855 E-score
TCACGCAA | 0.336 E-score
CACGAAAG | 0.133 E-score
